# Reference: PubChem BioAssay AID2315 (National Center for Advancing Translational Sciences (NCATS), 2010)
# The campaign covered roughly 290,000 compounds. About 27,000 (9.3%) were called active. This is one part of a sample in which actives are shown more often than they occur. Unmarked numbers belong to inactive results. No stated cut-off is given here; in the data, active means inhibition mostly above about 28% (no sharp cut-off); inactive means mostly below about 43%.
# Assay: A qHTS for Small Molecule Inhibitors of Shiga Toxin; on inhibition: 0% is about no effect
# Details: Vero cells, Shiga toxin protein synthesis inhibition reporter; at 38.7 µM, stronger effect = higher value
row,SMILES,inhibition
1,O=C(CNC(=O)c1cccnc1)N/N=C/c1cc(Br)c(O)c(Br)c1,-3.98%
2,CN(Cc1nc2ccc(F)cc2[nH]1)Cc1nc(CC2CC2)no1,48% (active)
3,CCCC1=Nc2cc(C(=O)NCCN3CCCC3)ccc2Sc2ccccc21,-5.59%
4,CC1CN(C(=S)Nc2ccc(Br)cc2Cl)CC(C)O1 (configuration not stated),-7.71%
5,CSc1ccccc1NC(=O)c1ccc2c(c1)CCN2S(C)(=O)=O,38.2% (active)
6,Nc1nc(SCc2cccc(Br)c2)n[nH]1,14.2%
7,O=S(=O)(c1ccc(Cl)cc1)c1nc(-c2ccco2)oc1N1CCCCC1,-0.989%
8,COCCCN1C(=O)c2ccc(C(=O)OCC(=O)NCc3ccccc3OC)cc2C1=O,9.09%
9,Cc1cccc(N(Cc2ccccc2)C(=O)c2ccccc2F)c1,41.2%
10,COc1ccc(/C(C)=N\NC(=O)c2ccc(-c3ccccc3)cc2)c(F)c1,2.19%
11,COc1ccc(/C=C(/NC(=O)c2ccco2)C(=O)Nc2ccc(C(C)=O)cc2)cc1,-4.34%
12,O=C(Nc1nc(-c2ccc3c(c2)OCO3)cs1)c1ccncc1,42.9%
13,COc1ccc([N+](=O)[O-])cc1NCC(=O)c1ccc(C)cc1,17.1%
14,Cc1ccc(C(=O)N2CCC(n3nccc3NC(=O)Nc3cccc(F)c3)CC2)cn1,-8.38%
15,O=c1cc(-c2ccc(O)cc2)oc2c(-c3cc(-c4cc(=O)c5c(O)cc(O)cc5o4)ccc3O)c(O)ccc12,-1.7%
16,COc1cccc(-c2cc(C(=O)N/N=C/c3ccc(OC)c(COC(C)=O)c3)c3ccccc3n2)c1,13.2%
17,O=C(CCS(=O)(=O)Cc1ccccc1)Nc1ccc2c(c1)OCCO2,-14.4%
18,Cc1oc(-c2ccccc2F)nc1CS(=O)CC(=O)NCCN1CCCCC1C (configuration not stated),-8.05%
19,Cc1nc2sc(C(=O)c3ccccc3)c(N)c2c2c1CCCC2,18.1% (active)
20,COc1ccc(-n2cnc3cc(NCc4ccco4)ccc32)cc1,66.3%
21,CN1/C(=C\C(=O)c2cccnc2Cl)C(C)(C)c2ccccc21,-10.8% (active)
22,Cc1ccc(SC(=O)COc2ccc(C)c(C)c2)cc1,-26.3%
23,Cc1ccc(S(=O)(=O)N2CC(C)N(S(C)(=O)=O)C2)cc1 (configuration not stated),-4.24%
24,CCN(CC)Cc1c(C(=O)N/N=C/c2cccc(OCc3ccc(F)cc3)c2)nnn1-c1nonc1N,-1.06%
25,O=C1CCCc2nn(-c3ccccc3)nc21,54.6% (active)

row,SMILES,inhibition
1,COc1ccc(S(=O)(=O)Nc2ccc3c(c2)OCO3)cc1Cl,-1.27% (active)
2,O=C(CCC1CCCN(C(=O)c2ccc(F)c(F)c2)C1)N1CCN(c2ccccn2)CC1 (configuration not stated),-25.9%
3,CC(C)OCCCNC(=O)CN1C(=O)/C(=C/c2ccccc2F)Oc2ccccc21,-4.44%
4,Cc1nc2c(c(=O)n1Cc1ccco1)c1nc3ccccc3nc1n2Cc1ccccc1,-14%
5,Cc1cccc(C(=O)Nc2ccccc2-c2nnn(CC(=O)Nc3ccc4c(c3)OCCO4)n2)c1,-7.74%
6,Cc1ccccc1C(CC(=O)c1cccs1)C(C#N)C#N (configuration not stated),60.4% (active)
7,O=[N+]([O-])c1ccccc1Nc1ccc(O)cc1,-30.1%
8,CC(=O)c1ccc(S(=O)(=O)N2CCC(Oc3ccc(-n4cnnn4)cc3)CC2)cc1,-8.24%
9,Cc1ccc2nc(SCC(=O)NC3CCCC3)[nH]c2c1,-2.14%
10,CCCc1nnc(NC(=O)CCC(=O)NC2CC2)s1,-4.93%
11,Cc1cccc(NC(=O)c2sc3nc4c(c(-c5ccco5)c3c2N)CCC4)c1,-3.76%
12,CC(C)(C)c1ccc(C(=O)NCCC(=O)NCc2ccco2)cc1,6.3%
13,CSc1cccc(NC(=O)CSc2ccccc2)c1,3.54% (active)
14,O=C(Cc1c(F)cccc1Cl)Nc1ccc(-n2cnnn2)cc1,12.8%
15,O=C(NCc1ccccn1)[C@]1(C(F)(F)F)C[C@H](CCc2ccccc2)CCCO1,-3.98%
16,COc1ccccc1Oc1ccc(N2CC(C(=O)OCC(=O)c3ccc(F)cc3)CC2=O)cc1 (configuration not stated),7.33%
17,O=C(CCc1nnc2ccc(NCCCN3CCCC3=O)nn12)NCc1ccccc1Cl,20.3%
18,O=C(NCCCn1ccnc1)c1ccccc1F,-3%
19,CCOC(=O)C1(Cc2ccccc2C)CCCN(S(C)(=O)=O)C1 (configuration not stated),-1.22%
20,Cc1cc(Cl)ccc1C(=O)C1CCCN(C(=O)c2nonc2C)C1 (configuration not stated),-11%
21,CCOc1ccc(N(CC(=O)NCCOc2ccccc2OC)S(=O)(=O)c2ccccc2)cc1,21.1%
22,O=C(Nc1cccc(F)c1)[C@@H]1CCCN1,3.23%
23,CC12CN3CCN(CC(C3)/C1=N\NC(=O)c1ccccc1N)C2,60.8% (active)
24,O=S(=O)(ON(c1ccccc1)S(=O)(=O)c1ccccc1)c1ccccc1,-5.69%
25,CC(C)(C)NC(=O)NC(=O)COC(=O)Cc1ccc(Cl)cc1Cl,16.6%

row,SMILES,inhibition
1,Cc1nn(-c2ccc([N+](=O)[O-])cc2)c(N)c1-c1ccccc1,86.7% (active)
2,CC1CC(C)CN(CCCNC(=O)c2csc3c2CCCCC3)C1 (configuration not stated),-1.88%
3,COc1ccc(OC(C)C(=O)NCCc2nc3ccccc3[nH]2)cc1 (configuration not stated),-1.88%
4,COc1cccc(NC(=O)CSc2nnc(Cc3ccc(OC)c(OC)c3)o2)c1,-3.46%
5,CCOC(=O)C1(Cc2ccccc2C(F)(F)F)CCN(C(=O)c2cc(C)n(C)n2)CC1,109% (active)
6,CCOc1ccc(CNC(=O)C2CCCN(c3nnc(C)c4c(C)n(-c5ccccc5)nc34)C2)cc1 (configuration not stated),-7.91%
7,O=C(O)C1CC=CCC1C(=O)Nc1ccccc1C(=O)N1CCN(c2ccccc2)CC1 (configuration not stated),-42.2%
8,Cn1c(NC(=O)c2ccccc2)nc2ccccc21,43.5% (active)
9,COc1ccc(C(=O)NC(=S)NC2CCCCC2)cc1,91.2% (active)
10,O=C(CC1Nc2ccccc2NC1=O)Nc1ccccc1 (configuration not stated),38.2% (active)
11,Cc1c(NC(=O)Nc2ccccc2)cccc1[N+](=O)[O-],-38.1%
12,O=C(O)CC(c1ccccc1F)N1Cc2ccccc2C1=O (configuration not stated),-12%
13,Nc1nc(CC(=O)CSc2ccc(Cl)cc2)nc(Nc2ccc(F)cc2)n1,-6.2%
14,Cc1ccc(C(=O)CCC(=O)N(C)CC(=O)Nc2c(Cl)cccc2Cl)cc1,12.9%
15,COc1ccc(-c2ccc(CCC(=O)O)n2-c2ccc(O)cc2)cc1,4.87%
16,Cn1c(=NC(=O)c2ccco2)sc2cccc(F)c21,102% (active)
17,CCN(CC)c1ccc(NC(=O)c2ccc(Cl)nc2)cc1,18.4%
18,COc1ccccc1-c1nnc(SCC(=O)Nc2ccccc2)o1,22.9%
19,Cn1nc(-c2ccccc2)c2cc([N+](=O)[O-])ccc21,-6.77%
20,O=C1OC2(CCCCC2)CC2=C1C1O[C@](c3ccsc3)(Cc3ccccc31)O2,inactive
21,COc1ccc(C2Nc3ccccc3C(=O)N2c2ccc(Cl)cc2)cc1Cn1cc([N+](=O)[O-])cn1 (configuration not stated),115% (active)
22,CC(=O)OC(C(=O)NCCc1ccccc1)c1cccnc1 (configuration not stated),-5.15%
23,CCn1c(SCC(=O)NC2CC2)nnc1-c1ccccn1,-11.7%
24,Cn1nccc1C(=O)N1CCCC(C(=O)c2ccc(Oc3ccccc3)cc2)C1 (configuration not stated),-15.3%
25,O=C(O)c1ccccc1C(=O)Nc1nc(-c2ccccc2)cs1,-11.1%

row,SMILES,inhibition
1,COc1cccc(N(CC(=O)NC2CCCC2)C(=O)Cn2nnc(-c3ccc(C)o3)n2)c1,5.05%
2,Cc1nnc(NCCO)c2ccccc12,10.4%
3,C=CCN(c1ccc(C(=O)Nc2cc(C)cc(C)c2)cc1)S(C)(=O)=O,1.49%
4,CCSc1nc2sc3c(c2c(=O)[nH]1)CC(C)(C)OC3,4.12%
5,CCOc1ccc(C(CC(=O)O)NC(=O)Cc2ccccc2)cc1OC (configuration not stated),-3.82%
6,CC(=O)N1CCc2c(sc(NC(=O)CCS(=O)(=O)c3ccccc3)c2C#N)C1,17.3%
7,COc1cc(S(=O)(=O)Nc2ncn[nH]2)ccc1Cl,-3.71%
8,CC1CCN(C2=NC(=O)/C(=C/c3cn[nH]c3-c3ccccc3)S2)CC1,-0.314%
9,CN(C)c1ccc(/C=N/NC(=O)C(O)c2ccc(Br)cc2)cc1 (configuration not stated),20.6%
10,COc1ccc2oc(=O)c(C(=O)NCc3ccccn3)cc2c1,24.7%
11,Cc1ccc2c(CSc3nncs3)cc(=O)oc2c1,120% (active)
12,CCc1ccc(Nc2ncc3c(n2)CC(c2ccco2)CC3=O)cc1 (configuration not stated),72.5% (active)
13,Cc1ccc(N=C2NC(=O)c3cccc([N+](=O)[O-])c32)cc1,98.8% (active)
14,O=C(c1c(F)cccc1Cl)N1CCN(c2ccccn2)CC1,-18.5%
15,COc1ccc(CCNS(=O)(=O)c2cccc3cccnc23)cc1OC,18.1%
16,CCOC(=O)c1ccccc1CN1C(=O)c2ccccc2S1(=O)=O,-3.65%
17,O=C(Nc1ccccc1)OCc1cc(-c2ccc(Cl)cc2)on1,-25%
18,O=c1cc(Cl)c2ccccc2n1-c1ccccc1,-8.33%
19,COc1cc(/C=N/Nc2nn3cnnc3c3ccccc23)cc(OC)c1OC,18.6%
20,CCCc1c(C(=O)O)cnn1-c1ccc(Cl)cc1,9.39%
21,Cc1cccc(C)c1OC(=O)CSc1nnc(-c2ccccc2)o1,-1.97%
22,O=C(O)c1ccc2c(c1)C(=O)N(c1ccc(/C=C/C(=O)c3ccccc3)cc1)C2=O,70.9% (active)
